Source: PubChem BioAssay AID1851 (National Center for Advancing Translational Sciences (NCATS), 2009)
Hit rate of the full screen: of about 16,000 compounds, about 5,700 (36%) were called active. Inconclusive results (about 24%) are left out. Calls follow the shape of the dose curve; as a rule, active = well fitted curve in the direction sought with a large enough effect; inconclusive = small, poorly fitted or top-dose-only effect, or effect the other way; inactive = no such curve, though single readings can be large or run the other way. The list shows a part of the results.
% is scaled to controls: 0 for no effect and ±100 for the full control effect.

Each compound was assayed against Cytochrome P450 1A2 (Homo sapiens) (UniProt P05177) (assay: Cytochrome panel assay with activity outcomes). Details: recombinant CYP, pro-luciferin dealkylation, luminescence, p450-cyp1a2; series mostly up to 57.1 µM; activity, negative = inhibition: at the top concentration.
Sequence of Cytochrome P450 1A2 (Homo sapiens) (P05177 whole entry, looked up): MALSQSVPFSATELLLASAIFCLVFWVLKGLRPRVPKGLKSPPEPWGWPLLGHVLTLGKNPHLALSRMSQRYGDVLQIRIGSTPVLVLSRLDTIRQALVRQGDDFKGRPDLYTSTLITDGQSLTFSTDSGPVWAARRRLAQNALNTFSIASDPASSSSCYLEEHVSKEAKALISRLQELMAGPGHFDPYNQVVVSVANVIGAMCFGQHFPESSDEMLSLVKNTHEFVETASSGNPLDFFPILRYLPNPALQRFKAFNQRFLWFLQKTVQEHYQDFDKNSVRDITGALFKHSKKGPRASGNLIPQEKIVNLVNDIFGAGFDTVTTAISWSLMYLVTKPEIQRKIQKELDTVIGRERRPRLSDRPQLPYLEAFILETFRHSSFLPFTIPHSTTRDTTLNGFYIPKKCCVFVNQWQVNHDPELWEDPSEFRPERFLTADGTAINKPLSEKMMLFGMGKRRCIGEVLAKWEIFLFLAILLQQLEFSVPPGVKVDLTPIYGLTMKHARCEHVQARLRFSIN
In the case of `CO[C@@H]1COC(=O)CC=C[C@@H](C)[C@@H]2C=C[C@@H](O)[C@@H](COC(=O)C/C=C\[C@H]1C)O2`, the “activity, negative = inhibition” value was -5.43% [at 11.4 µM] (inactive). With `O=C(O)CCC(=O)CCC(=O)c1ccccc1` the “activity, negative = inhibition” value was 12.2% (inactive). For `O=C(O)c1ccc(NS(=O)(=O)Cc2ccccc2)cc1`, the activity, negative = inhibition was -12.1% [at 11.4 µM] (inactive). In the case of `COc1cccc([C@@H]2Oc3ccc(Br)cc3C(=O)[C@H]2O)c1`, the activity, negative = inhibition was -3.35% [at 11.4 µM] (inactive). `Cc1cccc(OCCCC(=O)Nc2ccccc2C(F)(F)F)c1` was tested, and the AC50 was 11.2 µM (active). With `O=C(CCN1CCCCC1)N1CCc2c([nH]c3ccccc23)[C@H]1c1cccnc1` the activity, negative = inhibition was -19.7% [at 2.29 µM] (inactive). With `COCCCNC(=O)C1CC(=O)N(CCc2ccc(OC)c(OC)c2)C1` (configuration not stated) the “activity, negative = inhibition” value was -18.6% (inactive). `COc1ccc(-n2c(=O)c(C)nc3cncnc32)cc1` was tested, and the “activity, negative = inhibition” value was -16.4% (inactive). For `CCCOc1ccc(CSC(CC(=O)O)C(=O)O)cc1` (configuration not stated), the “activity, negative = inhibition” value was 12.7% (inactive). With `COc1ncc2nc(-c3ccc(F)cc3)c(=O)n(C)c2n1` the AC50 was 0.501 µM (active). With `Cc1ccc(C(=O)N/C(=C\c2ccc([N+](=O)[O-])cc2)C(=O)NCCc2ccccc2)cc1` the “activity, negative = inhibition” value was -18.3% (inactive). With `c1csc(CNCCCN2CCOCC2)c1` the “activity, negative = inhibition” value was -8.37% (inactive). For `N#CCSc1nc(N)c(C#N)c(C2CCCCC2)c1C#N`, the AC50 was 10 µM (active). For `Cc1noc(C)c1C(=O)OCC(=O)NC(c1ccccc1)c1ccccc1`, the AC50 was “inactive”. `Cc1noc(C)c1-c1cc(N(C)C)ncn1` was tested, and the AC50 was 3.16 µM (active). For `CCC(=O)Nc1ncnc2ncn(C(=O)CC)c12`, the “activity, negative = inhibition” value was -5.19% [at 11.4 µM] (inactive). In the case of `O=C(Nc1ccc(-n2nncc2-c2ccco2)cc1)c1ccc(F)cc1`, the “activity, negative = inhibition” value was -24.2% (inactive). With `CCc1ccc(N2C(=O)c3ccc4c5c(ccc(c35)C2=O)CC4)cc1` the AC50 was 4.47 µM (active). With `COc1ccc(CCNC(=O)c2nnn(CC(=O)Nc3ccccc3C)c2N)cc1OC` the “activity, negative = inhibition” value was -18.3% (inactive). For `CC(=O)NCCNc1ncncc1-c1ccccc1CN(C)C`, the AC50 was 25.1 µM (active). With `COC(=O)c1ccc(Oc2cc(C)nc(-n3nc(C)cc3C)n2)cc1` the AC50 was 8.91 µM (active). With `O=C(O)CCCSc1ccccc1` the activity, negative = inhibition was -11.7% [at 11.4 µM] (inactive). With `COc1ccc(CCN2C(=NC(=O)CCC(=O)O)SC3CS(=O)(=O)CC32)cc1` (configuration not stated) the “activity, negative = inhibition” value was -4.52% (inactive). In the case of `Cn1c(SC2CCCCC2=O)nnc1-c1ccncc1` (configuration not stated), the “activity, negative = inhibition” value was -1.42% (inactive). For `Cc1cc(NC(=O)CSc2nc3ccsc3c(=O)n2CCCCC(=O)O)no1`, the “activity, negative = inhibition” value was -3.12% (inactive). In the case of `CN(C)CCNC(=O)Cn1nc(-c2ccc(Cl)cc2)ccc1=O`, the “activity, negative = inhibition” value was 18.6% (inactive). For `COc1ccccc1Nc1nc(-c2sc(NC(=O)c3ccccc3)nc2C)cs1`, the “activity, negative = inhibition” value was -22.6% (inactive). For `CC1=C(C(N)=O)C(c2ccccc2)n2nc(-c3ccncc3)nc2N1` (configuration not stated), the AC50 was 14.1 µM (active). In the case of `COc1ccc(C(=O)NNC(=O)Cc2ccc(-c3ccccc3)cc2)cc1OC`, the “activity, negative = inhibition” value was -20.2% (inactive). `COC(=O)c1cc(OC)c(OC)cc1NC(=O)CSc1ccccc1` was tested, and the AC50 was 1.78 µM (active). With `CCOC(=O)c1sc(=S)n(-c2cccc(C(F)(F)F)c2)c1SC` the AC50 was 0.562 µM (active). For `COc1cccc(Nc2ncc3nc(-c4cccs4)c(=O)n(CCC#N)c3n2)c1`, the AC50 was 2.51 µM (active). For `CCCCCOc1ccc(OC(=O)c2ccncc2)cc1`, the AC50 was 12.6 µM (active). With `COc1ccc(-c2cc(C(=O)Nc3nc4c(C)cccc4s3)c3ccccc3n2)cc1OC` the “activity, negative = inhibition” value was -21.2% (inactive). In the case of `C[C@]1(O)CC[C@H]2[C@H]3CC=C4N5CCN=C5CC[C@@]4(C)[C@H]3CC[C@@]21C`, the “activity, negative = inhibition” value was -12.8% [at 2.29 µM] (inactive). For `Cc1nc2ccccc2nc1SCC(=O)N1CCC(C)CC1`, the AC50 was 3.55 µM (active). For `CCc1cccc2c(C=C(C#N)C#N)cn(CC(=O)N3CCCC3)c12`, the “activity, negative = inhibition” value was -0.488% (inactive). With `O=C(O)[C@@H](O)c1ccc(F)cc1` the activity, negative = inhibition was -12.3% [at 11.4 µM] (inactive). In the case of `O=C(O)[C@@H](S)[C@H](S)C(=O)O`, the activity, negative = inhibition was -20.1% [at 11.4 µM] (inactive). `Cc1c(NC(=O)Nc2c(Cl)cccc2Cl)c(=O)n(-c2ccccc2)n1C` was tested, and the activity, negative = inhibition was -6.85% [at 11.4 µM] (inactive). `Cc1nc2cnc(N3CCOCC3)nc2n(CCC#N)c1=O` was tested, and the AC50 was 12.6 µM (active). With `Cc1ccc2c(c1)nnn2C1CCN(S(=O)(=O)c2ccc(C(=O)N3C(C)CCCC3C)cc2)CC1` (configuration not stated) the “activity, negative = inhibition” value was -30.6% (inactive). `C/C(CC/C(C)=N/O)=N/O` was tested, and the activity, negative = inhibition was -12.6% [at 2.29 µM] (inactive). In the case of `COC(=O)c1nn(-c2cccc(C(F)(F)F)c2)c(=O)cc1Sc1ccccn1`, the AC50 was 2.24 µM (active). With `O=c1c[n+](CCCC[n+]2cc(=O)o[nH]2)[nH]o1` the activity, negative = inhibition was 2.3% [at 11.4 µM] (inactive). `C/C(=N\N1CCN(C2c3ccccc3-c3ccccc32)CC1)c1ccncc1` was tested, and the AC50 was 8.91 µM (active). For `CS(=O)(=O)Nc1cccc(-c2cc(Nc3ccccc3)ncn2)c1`, the AC50 was 0.398 µM (active). `O=C(O)CC1(C(=O)O)CCCCC1` was tested, and the activity, negative = inhibition was 5.1% [at 2.29 µM] (inactive). In the case of `CNc1ncnc2ccc(-c3cccc(OC)c3)cc12`, the AC50 was 0.501 µM (active). For `CCOC(=O)c1c2c(n3ccccc13)C(=O)c1ccccc1C2=O`, the AC50 was 0.1 µM (active). In the case of `CC(C)(C)NC(=O)CSc1nnc(Cc2ccc3c(c2)OCO3)n1C1CCCCC1`, the “activity, negative = inhibition” value was -16.8% (inactive). In the case of `COc1cccc(OCC(=O)NN=C2c3ccccc3-c3ccccc32)c1`, the AC50 was 0.501 µM (active). For `COc1ncc2nc(-c3cccs3)c(=O)n(C)c2n1`, the AC50 was 2 µM (active). In the case of `O=C1[C@@H]2[C@@H]3C=C[C@H]([C@@H]2C(=O)N1CN1CCSCC1)[C@@H]1[C@@H]2C(=O)N(CN4CCSCC4)C(=O)[C@@H]2[C@H]31`, the “activity, negative = inhibition” value was -13.4% [at 11.4 µM] (inactive). In the case of `O=c1cnc2cncnc2n1Cc1ccccc1`, the AC50 was 25.1 µM (active). `CN(C(=O)COc1cccc(Br)c1)C1CCS(=O)(=O)C1` (configuration not stated) was tested, and the “activity, negative = inhibition” value was -26.4% (inactive). For `O=c1c(-c2ccccc2)nc2cncnc2n1Cc1ccccc1Cl`, the AC50 was 2 µM (active). With `O=C(O)c1nn(-c2ccccc2)nc1-c1nn(-c2ccccc2)nc1C(=O)O` the “activity, negative = inhibition” value was -3.23% (inactive). `N#Cc1cccc(-c2cc(-n3ccnc3)ncn2)c1` was tested, and the AC50 was 0.126 µM (active). For `COCC(=O)N1CCC2(CCCN(c3cccc(-c4ccccc4)c3)C2)CC1`, the AC50 was 15.8 µM (active). In the case of `O=C(Nc1cccc(F)c1)/C(=C\c1ccco1)NC(=O)c1cccs1`, the AC50 was 4.47 µM (active). With `CC1CCCN(CCCNC(=O)C2CC(=O)N(c3ccc(F)c(Cl)c3)C2)C1` (configuration not stated) the “activity, negative = inhibition” value was -12.8% (inactive). For `COC(=O)Cn1c(=N)n(CCN2CCCCC2)c2ccccc21`, the “activity, negative = inhibition” value was -12% (inactive). For `COc1ccc2c(c1)OC1=C(C(=O)CCC1)C2C1=C(O)CCCC1=O` (configuration not stated), the AC50 was 7.08 µM (active). `CC(=O)NCCNc1cc(-c2ccccc2C)ncn1` was tested, and the AC50 was 15.8 µM (active). With `CC(=O)OCc1nc2ccccc2s1` the AC50 was 2.82 µM (active). In the case of `CC(C)CC1NC(=S)N(C2CCCCC2)C1=O` (configuration not stated), the “activity, negative = inhibition” value was -15.6% (inactive). With `Cc1cccc(/C=N\Nc2cn[nH]c(=O)c2Cl)c1` the AC50 was 5.01 µM (active). `O=P(O)(CCP(=O)(O)c1ccccc1)c1ccccc1` was tested, and the activity, negative = inhibition was -14.2% [at 11.4 µM] (inactive). `O=C(c1cnccn1)N1CCC2(CC1)CN(c1ccncc1)C2` was tested, and the “activity, negative = inhibition” value was -0.142% (inactive). With `COc1ccc(C(=O)Nc2scc(-c3ccc(Cl)cc3Cl)c2C(N)=O)cc1` the AC50 was 0.447 µM (active). For `OCCN1CCN(CCOc2cccc(Cl)c2)CC1`, the “activity, negative = inhibition” value was -16.3% (inactive). In the case of `c1ccc2c(CC3NCCN3)cccc2c1`, the activity, negative = inhibition was -7.37% [at 11.4 µM] (inactive). In the case of `COC(=O)C1=C(NC(=O)c2cccs2)CCS1`, the AC50 was 2.51 µM (active). For `COc1ccc(CNc2ncncc2-c2cccnc2)c(OC)c1`, the AC50 was 3.16 µM (active). In the case of `C1COC(NC(C2CC2)C2CC2)=N1`, the activity, negative = inhibition was -0.549% [at 25.6 µM] (inactive). For `Cc1ccc(S(=O)(=O)N(C)c2cc(S(=O)(=O)N3CCC(C)CC3)c(C)cc2C)cc1`, the “activity, negative = inhibition” value was 9.58% (inactive). In the case of `Cc1ccccc1-c1nccc(NCCN2CCOCC2)n1`, the AC50 was 5.01 µM (active). In the case of `Cn1cnc2c(NC3CCCC3)ncnc21`, the AC50 was 12.6 µM (active). In the case of `N#Cc1c(NC(=O)C2CC(c3ccccc3Cl)=NO2)sc2c1CCC2` (configuration not stated), the AC50 was 3.55 µM (active). In the case of `CCOC(=O)CN1C(=O)Nc2ccc(Br)cc2C1c1ccccc1` (configuration not stated), the AC50 was 3.16 µM (active). For `O=C(O)[C@H]1CCCN(CCC=C(c2ccccc2)c2ccccc2)C1`, the “activity, negative = inhibition” value was -1.11% (inactive). For `OC[C@@H]1O[C@@H](N2CCN([C@@H]3O[C@@H](CO)[C@@H](O)[C@H](O)[C@H]3O)CC2)[C@@H](O)[C@H](O)[C@H]1O`, the activity, negative = inhibition was -9.68% [at 2.29 µM] (inactive). With `Nc1ncnc2c1ncn2CCCCC(=O)O` the activity, negative = inhibition was -3.15% [at 11.4 µM] (inactive). For `COc1ccccc1CNc1nc(-c2c(C)noc2C)nc2ccccc12`, the AC50 was 0.631 µM (active). `O=S(=O)(c1ccc(F)cc1)N1CCCC(CO)C1` (configuration not stated) was tested, and the “activity, negative = inhibition” value was 2.77% (inactive). In the case of `CC(C)NC[C@H](O)c1ccc2ccccc2c1`, the AC50 was 12.6 µM (active). For `COCCNc1ncnc2ccc(-c3ccc(N(C)C)cc3)cc12`, the AC50 was 0.251 µM (active). `Cc1ccc(S(=O)(=O)N2CCC(C(=O)NCCCOC(C)C)CC2)cc1` was tested, and the “activity, negative = inhibition” value was -2.51% (inactive). For `c1csc(CNc2cc(-c3ccoc3)ncn2)c1`, the AC50 was 2 µM (active). `COc1ccccc1CNc1ncncc1-c1ccoc1` was tested, and the AC50 was 1.26 µM (active). `CCOC(=O)c1c(NC(=O)c2c(Br)cnn2C)c(C#N)nn1-c1ccccc1` was tested, and the AC50 was 0.631 µM (active).
